Screening results as filed in PubChem BioAssay.
M1 antag: antagonists of human M1 muscarinic receptor | P11229 | CHO-K1 hM1, Fluo-8 calcium fluorescence, ACh EC80 antagonist | inhibition, % at 3 µM | 360,000 tested, 1.3% active | AID 588852;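 active = percent inhibition above its own plate's cutoff, namely the mean of that plate's compound wells plus 3 SD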;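 also: peak over basal fluorescence ratio during 140 s after agonist addition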
Target sequence (P11229 whole entry, looked up): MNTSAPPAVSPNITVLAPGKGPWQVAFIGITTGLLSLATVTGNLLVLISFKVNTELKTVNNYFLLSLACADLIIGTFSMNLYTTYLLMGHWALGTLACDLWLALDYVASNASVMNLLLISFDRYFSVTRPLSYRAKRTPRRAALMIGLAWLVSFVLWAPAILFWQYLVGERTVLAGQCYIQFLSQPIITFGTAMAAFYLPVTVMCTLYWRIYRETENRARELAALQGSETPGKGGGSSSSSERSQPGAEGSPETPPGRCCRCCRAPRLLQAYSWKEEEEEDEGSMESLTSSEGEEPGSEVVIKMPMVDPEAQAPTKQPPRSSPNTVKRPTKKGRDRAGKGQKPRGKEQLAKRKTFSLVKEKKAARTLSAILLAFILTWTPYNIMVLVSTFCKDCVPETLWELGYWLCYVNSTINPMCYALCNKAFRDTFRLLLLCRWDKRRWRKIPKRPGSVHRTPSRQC
CHO-K1 Ca antag: nonselective inhibitor or artifact in parental CHO-K1 cells | ATP-induced calcium, Fluo-8 fluorescence | inhibition, % at 3 µM | 360,000 tested, 0.6% active | AID 602250;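 active = inhibition above a per-plate cutoff, the plate's mean sample inhibition plus 3 SD, cut at about 24% in these data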
CHRM1 PAM: positive allosteric modulators of human M1 muscarinic receptor; CHO-K1 hM1, Fluo-8 calcium fluorescence, ACh EC20; 0% = ACh EC20, 100% = maximal ACh; activation, % at 3 µM; 360,000 tested, 0.088% active; AID 588819; in the data active = activation above about 19%, passing the limit was not always enough
M1 PAM parental: nonselective activator or artifact in parental CHO-K1 calcium assay; ATP EC20, Fluo-8 calcium fluorescence; 0% at ATP EC20, 100% at ATP max; activation, % at 3 µM; 360,000 tested, 0.02% active; AID 602247;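 active = activation above the run cutoff, the mean activation of all test compounds plus 3 SD, cut at about 40% in these data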;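 also: peak over basal fluorescence ratio in a 140 s read after ATP addition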
CHO-K1 Ca ag: M1 agonist counterscreen hit in parental CHO-K1 cells; Fluo-8 calcium fluorescence; scaled to maximal ATP response, vehicle zero; activation, % at 3 µM; 360,000 tested, 0.48% active; AID 602248; in the data active = activation above about 15%;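 also: untransfected CHO-K1 host cells lacking M1 receptor as counterscreen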
CHRM1 agonist: human M1 muscarinic receptor agonism. CHO-K1 hM1, Fluo-8 calcium fluorescence, agonist mode; 0% DMSO, 100% acetylcholine EC100. activation, % at 3 µM. 360,000 tested, 0.33% active. AID 588814;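 active = activation above the run's mean compound activation plus 3 SD, cut at about 16% in these data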;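 also: peak over basal fluorescence ratio within a 140 s kinetic read after compound addition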
Numbers stand for hits; n = inactive; x = not tested or not shown. Sampled rows, rich in hits. Any-hit rate of the full collection: about 2.4%.

SMILES	M1 antag	CHO-K1 Ca antag	CHRM1 PAM	M1 PAM parental	CHO-K1 Ca ag	CHRM1 agonist
CC(=O)Oc1ccc2c(C)cc(=O)[nH]c2c1	n	26	n	n	n	n
CC/C(=N\NC(=O)Nc1ccccc1)c1ccccc1	n	33.6	n	n	n	n
OC12CCCCC1C(c1ccc3c(c1)OCO3)N(Cc1cccc(F)c1)CC2 (stereo unspecified)	n	n	n	n	n	n
CCOc1ccccc1N1CCN(C(=S)NC(=O)C23CC4CC(CC(C4)C2)C3)CC1	n	n	n	n	n	n
O=C(Nc1ccc(Oc2cccnc2)cc1)C1CCN(Cc2cccc(Cl)c2)CC1	n	n	n	n	n	n
Cc1cc(/C=C2\SC(=S)NC2=O)c(C)n1-c1ccccc1	n	n	n	n	n	n
O=C(Nc1ccccc1C(=O)Nc1nnc(C(F)(F)F)s1)c1ccccc1Cl	34.3	27.0	n	n	28.0	n
C=CCN1C(=NC(=O)CCCC(=O)O)SC2CS(=O)(=O)CC21 (stereo unspecified)	n	28	n	n	n	n
O=C(Cc1ccccc1[N+](=O)[O-])Nc1ccc2c(c1)OCCO2	n	n	n	n	n	n
O=C(NCC(c1ccco1)N1CCCC1)c1ccc(S(=O)(=O)Nc2ccccc2Cl)cc1 (stereo unspecified)	n	n	n	n	n	n
CNC(C)C(=O)NC(C(=O)N1CCCC1C(=O)Nc1ccc2ncccc2c1)C(C)C (stereo unspecified)	n	n	31.6	n	n	n
CS(=O)(=O)c1cccc(C(=O)Nc2ccc(S(=O)(=O)N3CCCCC3)cc2)c1	n	n	n	n	n	n
CN1C(=O)c2cccc3c(Cl)ccc(c23)C1=O	n	n	n	n	n	n
CCOC(=O)C1CCCN(C2CC(=O)N(c3ccc(NC(C)=O)cc3)C2=O)C1 (stereo unspecified)	n	n	n	n	n	36.2
CCOC(=O)c1[nH]c2cc3c(cc2c1CCCN1C(=O)c2ccccc2C1=O)OCCO3	n	n	n	n	n	n
Cc1cccc(Cl)c1OCCCN1CCOCC1	32	n	n	n	n	n
CCCCCCCC[n+]1cccc2c3ccccc3ccc21	98	n	n	n	n	n
CCCCc1ccc(NC(=O)CN2C(=O)C3CCCCC3C2=O)cc1 (stereo unspecified)	n	n	n	n	n	n
O=C(NCCS(=O)(=O)N1CCN(c2ccccc2)CC1)C1CCCCC1	n	n	n	n	n	n
CCc1ccc([C@@H]2C[C@H]3CN(Cc4ccccc4OC)C(=O)[C@]34CCCN24)cc1	47.1	n	n	n	n	n
COc1cc2cc(C(=O)NCCc3c[nH]c4ccccc34)c(N)nc2cc1OC	x	n	x	n	18.9	x
Cc1csc(SC(C)C(=O)NCC2CCCO2)n1 (stereo unspecified)	n	n	n	n	n	n
CCC1Sc2ccc(S(=O)(=O)Nc3ccc(OC)c(OC)c3)cc2NC1=O (stereo unspecified)	n	34	n	n	n	n
Cc1cc(C)cc(C(=O)OCC(=O)Nc2cccc(S(=O)(=O)NC3=NCCCCC3)c2)c1	n	24.5	n	n	n	n
Cc1ccc(C(=O)NC(=S)NNC(=O)c2ccccc2)cc1	n	35	n	n	20	36
SMILES	M1 antag	CHO-K1 Ca antag	CHRM1 PAM	M1 PAM parental	CHO-K1 Ca ag	CHRM1 agonist
COc1ccc(CN2CCC(Oc3ccc(C(=O)NCc4ccccn4)cc3)CC2)c(F)c1	71	n	n	n	n	n
CN1CCN(C(=O)N2c3ccccc3C=Cc3ccccc32)CC1	94	n	n	n	n	n
O=C(NCC1CCN(Cc2ccccc2F)CC1)C1CCCN(c2ncnc3c2nc2n3CCCCC2)C1 (stereo unspecified)	91	n	n	n	n	n
CN(C)CC(=O)N1c2ccccc2Sc2ccc(Cl)cc21	98.9	n	n	n	n	n
Cn1cc(C(=O)N2CCN(c3cccc(Cl)c3)CC2)c(=O)c2cc(S(=O)(=O)N3CCOCC3)ccc21	n	n	n	n	n	n
CC1(c2ccccc2)NC(=O)N(CC(=O)N(CC(=O)Nc2ccccc2C(F)(F)F)Cc2ccco2)C1=O (stereo unspecified)	n	n	n	n	n	n
